A selection: hits, their analogues and other compounds. The true share with any hit is near 20%.
Shiga toxin inh: A qHTS for Small Molecule Inhibitors of Shiga Toxin; AID 2315, 2010; Vero cells, Shiga toxin protein synthesis inhibition reporter; inhibition, % at 38.7 µM; hit rate 9.2% among 290,000; in the data active means inhibition mostly above about 28%, no sharp cut-off; inactive means mostly below about 43%; further: 0% is about no effect
Pf growth 48h: Primary qHTS for delayed death inhibitors of the malarial parasite plastid, 48 hour incubation | P. falciparum luciferase growth in erythrocytes, 48 h | hit rate 5.9% among 310,000 | Potency, µM (top dose mostly 28.7 µM), for inactives: at the top dose activity change, negative = inhibition, most hits filed as inhibitors; further: potency means the concentration at half of the fitted maximal effect; on the % scale 0 is the no-effect control and ±100 the full control effect
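Erythrocytes infected with P. falciparum carrying an integrated firefly luciferase reporter (2% hematocrit, 0.1% parasitemia final) were exposed to compounds in RPMI 1640 with 0.5% Albumax at 37 C, 5% CO2. Growth inhibition was scored as reduced luminescence.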
Cycloheximide cs: Cycloheximide Counterscreen for Small Molecule Inhibitors of Shiga Toxin; cell reporter, cycloheximide protein synthesis inhibition counterscreen; max response, %; hit rate 12% among 300,000; in the data active means max response mostly above about 13%, no sharp cut-off; inactive means mostly below about 14%; further: read at 38.3 µM for the half of the compounds with a filed dose; 0% is about no effect
Pf growth 96h: Primary qHTS for delayed death inhibitors of the malarial parasite plastid, 96 hour incubation | P. falciparum luciferase reporter growth, 96 h | Potency, µM (series often up to 28.7 µM), for inactives: top-dose activity change, negative = inhibition, hits mostly inhibitors | hit rate 6.9% among 320,000 | AID 504834, 2011; further: potency means the concentration at half of the fitted maximal effect; on the % scale 0 is the no-effect control and ±100 the full control effect
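Erythrocytes infected with luciferase-expressing P. falciparum were dispensed at 2% hematocrit and 0.05% parasitemia (final), then incubated with compounds 96 hours at 37 C in 5% CO2. Luminescence after detection reagent addition reported growth.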
HCMV antiviral: qHTS Assay for inhibitors of the human cytomegalovirus (HCMV) | HFF cells, HCMV-luciferase reporter, 72 h; stronger effect = lower value | activity change, negative = inhibition, % at 57.5 µM | hit rate 4.5% among 410,000 | AID 1259415, 2018; in the data active means activity change below about -60%; inconclusive means no clear call, values can overlap the other calls; inactive means above about -39%; further: on the % scale 0 is the no-effect control and ±100 the full control effect
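After 16 h attachment at 37C, HFF cells received test compound and HCMV-luciferase (1 PFU/cell); reporter luminescence read 72 h later, data normalized against buffer-only and known inhibitor Salinomycin.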
* hit, by the source's call. Unless noted, the call rests on the fitted dose curve; in most records, active means well fitted inhibition curve with a large enough effect; inconclusive means small, poorly fitted or top-dose-only effect, or another doubt; inactive means no such curve, though single readings can be large or run the other way.

Results for CC(C)COC(=O)C1C(=O)CC(C)(O)C(C(=O)OCC(C)C)C1c1cccnc1 (stereo not given) ?
Shiga toxin inh: 1.0; Pf growth 48h: 9.28µM*; Cycloheximide cs: -2.7; HCMV antiviral: 11.3

Results for CS(=O)(=O)N(CC(=O)Nc1ccccc1C(=O)NCc1ccco1)c1ccccc1F ?
Shiga toxin inh: 2.6; Pf growth 48h: -27.7%; Cycloheximide cs: 12.5; Pf growth 96h: -21.5%; HCMV antiviral: -36.1

How did O=S(=O)(NCCc1ccccc1F)c1cccc(S(=O)(=O)N2CCOCC2)c1 do in these assays?
Shiga toxin inh: -9.4; Pf growth 48h: -4.5%; Cycloheximide cs: -1.5; Pf growth 96h: 6.57µM*; HCMV antiviral: -0.6

What do the screens show for `CCOC(=O)c1c(CSc2ccccc2)oc2cc(Br)c(O)c(CN(C)C)c12`?
Shiga toxin inh: -13.3; Pf growth 48h: 2.62µM*; Cycloheximide cs: -2.7; Pf growth 96h: inconclusive; HCMV antiviral: 0.0

How did COC(=O)c1ccc(NC(=S)NC2CCCCC2)cc1 do in these assays?
Shiga toxin inh: 41.3*; Pf growth 48h: -12.9%; Cycloheximide cs: 22.7; Pf growth 96h: 18.7%; HCMV antiviral: inconclusive

Results for Cc1cccc(C)c1OC(=O)CSc1nnc(CNC(=O)c2ccccc2)o1 ?
HCMV antiviral: 3.7

How did O=Cc1c[nH]c2ccccc12 do in these assays?
Shiga toxin inh: -4.7; Cycloheximide cs: 7.5

Results for Cc1ccc2c(Cn3ccnc3)cc(=O)oc2c1C ?
Shiga toxin inh: 44.1; Pf growth 48h: -9.8%; Cycloheximide cs: 14.6; Pf growth 96h: 12.4%; HCMV antiviral: 18.2

What do the screens show for `COc1ccc(CCNC(=O)COC(=O)/C=C/c2ccc(OC)c(OC)c2)cc1`?
Shiga toxin inh: -9.0; Pf growth 48h: -7.6%; Cycloheximide cs: -8.1; Pf growth 96h: inconclusive; HCMV antiviral: 11.7

What do the screens show for `COC(=O)c1sc(NC(=O)c2cc(-c3ccccc3)nc3ccccc23)c(C#N)c1C`?
Shiga toxin inh: -11.8; Pf growth 48h: -19.2%; Cycloheximide cs: -0.8; Pf growth 96h: -22.0%; HCMV antiviral: -97.5*

Results for O=C(Nc1cccc([N+](=O)[O-])c1)c1cc2ccccc2cc1O ?
Shiga toxin inh: 108.5*; Pf growth 48h: 5.22µM*; Cycloheximide cs: 48.7*; Pf growth 96h: 1.85µM*; HCMV antiviral: -100.5*

What do the screens show for `O=C(CN(Cc1ccccc1)S(=O)(=O)c1ccc(Br)cc1)NCC1CCCO1` (stereo not given)?
Shiga toxin inh: -12.3; Pf growth 48h: -14.2%; Cycloheximide cs: -10.4; Pf growth 96h: 0.2%; HCMV antiviral: -23.1

How did O=C(COC(=O)Cc1cccs1)Nc1cc(S(=O)(=O)N2CCOCC2)ccc1Cl do in these assays?
HCMV antiviral: 13.3

What do the screens show for `O=C(Cn1ncc2c1-c1ccccc1OC2)N1CCN(c2ccccc2F)CC1`?
HCMV antiviral: -10.0

How did C=C(c1ccccc1)[C@@H](C#N)C1CCCC1 do in these assays?
HCMV antiviral: -15.1

What do the screens show for `CC(OC(=O)c1cnc2ccccc2n1)c1ccccc1Cl` (stereo not given)?
Shiga toxin inh: 68.7*; Pf growth 48h: 51.8%; Cycloheximide cs: 35.5*; Pf growth 96h: 85.0%; HCMV antiviral: 23.6

What do the screens show for `CCC(CO)Oc1cc(NCc2ccccc2Cl)c2ncn(C(C)C)c2c1` (stereo not given)?
Pf growth 48h: 3.29µM*; Pf growth 96h: inconclusive; HCMV antiviral: 28.5

What do the screens show for `CCN(CC)CC(=O)Nc1sc(C)cc1C(=O)c1ccc(C)cc1`?
Shiga toxin inh: -8.9; Pf growth 48h: inconclusive; Cycloheximide cs: -2.9; Pf growth 96h: -23.7%; HCMV antiviral: 23.9

Results for O=C(c1cc(C2CC2)nn1-c1ccccc1)N1CCN(Cc2ccc(Cl)cc2)CC1 ?
Pf growth 48h: inconclusive; Pf growth 96h: inconclusive; HCMV antiviral: -30.5

What do the screens show for `Cc1c(Cl)cccc1NC(=O)c1cccc(OC(F)F)c1`?
Shiga toxin inh: 93.9*; Cycloheximide cs: 36.5*; Pf growth 96h: inconclusive; HCMV antiviral: 51.1

How did Cc1ccc(-c2nc(N=Nc3ccc(O)cc3)n[nH]2)cc1 do in these assays?
Shiga toxin inh: 104.8*; Pf growth 48h: 50.6%; Cycloheximide cs: 48.9*; Pf growth 96h: 16.8%; HCMV antiviral: -100.2*

What do the screens show for `COc1cc(OC)c(NC(=O)CN(C)S(=O)(=O)c2ccc(-c3ccc(=O)[nH]n3)s2)cc1Cl`?
Shiga toxin inh: 11.6; Pf growth 48h: 2.33µM*; Cycloheximide cs: 0.7; Pf growth 96h: 7.6%; HCMV antiviral: -21.8

What do the screens show for `O=C(NN1C(=O)c2ccc(-c3ccc4c(c3)C(=O)N(NC(=O)c3cccnc3)C4=O)cc2C1=O)c1cccnc1`?
Shiga toxin inh: 25.5; Pf growth 48h: 39.5%; Cycloheximide cs: 15.1; Pf growth 96h: 32.5%; HCMV antiviral: -77.5*

How did O=[N+]([O-])c1ccc(Cl)c(S(=O)(=O)NCCc2ccccn2)c1 do in these assays?
HCMV antiviral: 0.3

What do the screens show for `COc1ccc(Cn2c(=O)[nH]c3cc(C(=O)N4CCN(c5ccc(C(C)=O)cc5)CC4)ccc3c2=O)cc1`?
Shiga toxin inh: -7.6; Pf growth 48h: -19.6%; Cycloheximide cs: -1.1; Pf growth 96h: 11.7µM*; HCMV antiviral: -29.9

What do the screens show for `CCOC(=O)C1=CCN(S(=O)(=O)c2ccccc2Cl)C1c1cccc(C)c1` (stereo not given)?
HCMV antiviral: -26.4

Results for COC(=O)CNC(c1ccccc1)c1cc(Br)ccc1NS(=O)(=O)c1ccc(C)cc1 (stereo not given) ?
Shiga toxin inh: -9.1; Pf growth 48h: 11.7µM*; Cycloheximide cs: 1.5; Pf growth 96h: 42.5%; HCMV antiviral: inconclusive

Results for CC(NCCC(c1ccccc1)c1ccccc1)c1ccccc1 (stereo not given) ?
Shiga toxin inh: -16.2; Pf growth 48h: 13.5µM*; Cycloheximide cs: -9.3; Pf growth 96h: 10.7µM*; HCMV antiviral: -39.7

Results for COc1cccc(N(C(=O)c2ccco2)C(C(=O)NC2CCCC2)c2ccc(N(C)C)cc2)c1 (stereo not given) ?
Shiga toxin inh: 17.2; Pf growth 48h: 0.0%; Cycloheximide cs: 19.8*; Pf growth 96h: 16.4%; HCMV antiviral: -5.5

How did COc1cccc(-c2nnc(NC(=O)Cc3cccs3)s2)c1 do in these assays?
Shiga toxin inh: 32.0; Pf growth 48h: 15.2%; Cycloheximide cs: 22.1*; Pf growth 96h: 37.0%; HCMV antiviral: -25.6

Screening results from PubChem BioAssay.
